Bioassay records deposited in PubChem by National Center for Advancing Translational Sciences (NCATS).
Only some compounds are listed: those with a hit (about 17% of all), similar ones and a draw of the others.
HepG2 viability – kills HepG2 cells in TGF-b inhibitor counter-screen; AID 588856; Potency, µM (doses to about 46.1 µM), for the others: at the top dose activity change, negative = cytotoxicity, actives largely listed as cytotoxic; HepG2 CAGA-GFP viability, ATP luminescence, 18 h; actives 0.76% (n = 410,000)
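HepG2 CAGA-GFP cells (1000/well, DMEM with 1% FBS) received compound, then TGF-beta at 500 pg/mL final, and were incubated 18 hours at 37 degrees C. Viability was read by CellTiter-Glo luminescence. Media-only wells were set as complete cell-killing and DMSO as no toxicity.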
TDP1 cell CPT – growth inhibition of DT40 Tdp1-/-;hTDP1 cells with camptothecin (screen for TDP1 inhibitors); chicken DT40 Tdp1-/-;hTDP1 cells + 20 nM CPT, ATP luminescence, 48 h; actives 12% (n = 420,000); Potency, µM (highest dose often 46.2 µM), for the others: at the highest dose activity change, negative = growth inhibition, hits mostly inhibitors; further: on the % scale 0 is the no-effect control and ±100 the full control effect; nearly all actives have a fitted effect of over 55% in size
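Chicken DT40 Tdp1-/- cells stably complemented with human TDP1 were seeded at 400 cells/well in medium containing 20 nM camptothecin, exposed to pin-transferred compounds, and grown at 37 °C for at least 48 hr. Viability was read as ATP luminescence.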
TGFb inhibitor – TGF-b pathway inhibition; HepG2 CAGA-GFP TGF-b/SMAD3 reporter, GFP fluorescence, 18 h; TGF-beta stimulated, 500 pg/mL final; Potency, µM (highest dose often 46.1 µM), for the others: at the top dose activity, negative = inhibition, usual class: inhibitors; actives 1.2% (n = 410,000); AID 588855; further: on the % scale 0 is the no-effect control and ±100 the full control effect; nearly all actives have a fitted effect of over 65% in size
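Inhibition of TGF-beta-driven CAGA-GFP reporter expression in HEPG2 cells is measured by cellular GFP fluorescence after 18 h stimulation with 500 pg/mL recombinant TGF-beta in 1% FBS medium at 37 degrees C.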
TDP1 cell noCPT – qHTS for Inhibitors of human tyrosyl-DNA phosphodiesterase 1 (TDP1): qHTS in cells in absence of CPT | DT40 Tdp1-/- hTDP1 cells, no CPT, ATP luminescence, 48 h | actives 15% (n = 420,000) | Potency, µM (top dose mostly 46.2 µM), for the others: at the highest dose activity change, negative = growth inhibition, most hits filed as inhibitors; further: on the % scale 0 is the no-effect control and ±100 the full control effect; nearly all actives have a fitted effect of over 55% in size
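Stably hTDP1-transfected Tdp1-null chicken DT40 cells were treated with library compounds minus camptothecin and grown for at least 48 hr at 37 °C, after which cellular ATP was quantified by luminescence.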
ATXN2 expr inh – ATXN2 expression inhibition; HEK-293 ATXN2-luciferase reporter, luminescence, 24 h; Potency, µM (series often up to 57 µM), inactives show at the highest dose activity change, negative = inhibition, most hits filed as inhibitors; actives 0.72% (n = 360,000); AID 1745845; further: on the % scale 0 is the no-effect control and ±100 the full control effect; nearly all actives have a fitted effect of over 55% in size
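ATXN2-luciferase reporter cells (luciferase flanked by upstream and downstream ATXN2 gene portions) were treated 24 h at 37 °C with compounds at up to 57 uM. SteadyGlo luminescence gave expression; GF-AFC fluorescence gave viability.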
ATXN viability – reduces viability in counter-screen for ATXN expression inhibitors; S2 cells (HEK-293 line with an ATXN2-luciferase reporter) viability, CellTiter-Fluor protease fluorescence, 24 h; Potency, µM (doses to about 56.7 µM), most hits filed as cytotoxic; actives 0.49% (n = 400,000); further: nearly all actives have a fitted effect of over 40% in size
Numbers without * were called inactive; i = inactive; u = inconclusive; x = no result given. The call rests on the fitted dose curve; in most records, active means well fitted curve in the direction sought with a large enough effect; inconclusive means small, poorly fitted or top-dose-only effect, or another doubt; inactive means no such curve, though single readings can be large; an effect the other way counts as inactive or inconclusive. Potency means the concentration at half of the fitted maximal effect.

SMILES	HepG2 viability	TDP1 cell CPT	TGFb inhibitor	TDP1 cell noCPT	ATXN2 expr inh	ATXN viability
COCCn1c(SCC(=O)Nc2sccc2C(N)=O)nc2cc(Cl)ccc2c1=O	-32.0%	u	-12.2%	u	-21.9%	u
CC/C(=C/c1sc2ccccc2[n+]1CC)SC	10.0%	13µM*	-2.6%	11.6µM*	-15.6%	i
COc1ccc(NS(=O)(=O)c2ccc3oc(SC)nc3c2)cc1	-20.4%	11.6µM*	u	9.2µM*	-15.4%	i
O=C(c1ccc(N2CN(C(=O)c3ccco3)c3nc4ccccc4nc32)cc1)N1CCOCC1	-36.2%	13µM*	2.1%	23.1µM*	0.8%	i
Cc1cnc(C)cn1	-3.1%	-25.8%	8.7%	-2.5%	x	x
CC(=O)c1ccc(N2CCN(S(=O)(=O)c3ccc4c(c3)CC(C)N4C(=O)C3CCC3)CC2)cc1 (stereo unspecified)	2.3%	7.31µM*	-0.9%	5.8µM*	6.9%	i
Cc1ccc(C)c(Cn2nnc3c(=O)[nH]c(C4CCN(S(=O)(=O)c5ccc(S(=O)(=O)NC6CC6)cc5)CC4)nc32)c1	-18.6%	u	u	18.4µM*	-1.9%	i
O=C(c1ccc([N+](=O)[O-])s1)N1CCN(c2ncccn2)CC1	-24.6%	20.6µM*	-0.2%	u	x	i
CCn1c(SCC(=O)c2c[nH]c3ccccc23)nnc1-c1cccs1	8.6%	u	8.9%	5.8µM*	-8.7%	i
CN(C)c1ccc(-c2cc(NC=O)c3ncc(-c4ccc(F)c(Cl)c4)n3c2)cc1	-5.8%	u	3.2%	u	-23.1%	i
N#Cc1ccccc1NC(=O)C(=O)NCC(c1ccc2c(c1)OCO2)N1CCOCC1 (stereo unspecified)	19.1%	-1.9%	-22.3%	-17.8%	x	x
Cc1ccsc1/C=N/NC(=O)c1cccc(S(=O)(=O)Nc2ccccc2Cl)c1	-17.3%	-15.9%	-4.6%	-12.2%	1.2%	i
O=S(=O)(Nc1ccc2c(c1)OCO2)c1ccc(Br)s1	-8.2%	u	1.1%	-11.5%	16.9%	i
CCc1nn(CC(=O)NCCCOC)c(=O)c2cc3occc3n12	-17.2%	-10.6%	u	-9.1%	7.7%	i
O=C(OCc1ccc([N+](=O)[O-])cc1)C1CCN(S(=O)(=O)c2ccccc2)CC1	1.2%	10.9%	1.7%	-17.0%	-17.6%	i
COc1ccccc1C(=O)NCc1ccc2c(c1)CCN2C(=O)c1ccncc1	-13.9%	u	7.5%	u	x	x
COc1ccccc1C(=O)Nc1c(C(=O)N(CCN(C)C)Cc2ccco2)oc2ccccc12	-102.6%	9.2µM*	u	11.6µM*	-23.8%	i
CCCOc1ccc(/C=C/C(=O)N2CCN(C(=O)c3ccco3)CC2)cc1OC	-20.5%	u	-2.0%	13µM*	x	i
COc1cc(S(=O)(=O)N(Cc2ccc(C)cc2)C2CCCCC2)ccc1-n1cnnn1	4.8%	u	-12.8%	23.1µM*	-4.1%	i
CC(=O)N[C@@H](C)C(=O)NCC1Cc2cccc(-c3ccccc3C(F)(F)F)c2O1 (stereo partly specified)	x	9.0%	x	-21.6%	x	i
COc1cccc2sc(N(Cc3cccnc3)C(=O)COc3ccccc3)nc12	-30.9%	-19.0%	0.0%	-15.1%	x	x
COC(=O)c1ccc(NC(=O)CN(Cc2ccccc2)S(=O)(=O)c2ccc(Cl)cc2)cc1	-21.5%	u	17.8µM*	u	u	u
O=C(CN1CCc2ccccc2C1)Nc1cc(S(=O)(=O)N2CCOCC2)ccc1N1CCOCC1	5.4%	9.2µM*	-12.3%	23.1µM*	2.1%	i
C=C(NS(=O)(=O)c1ccc(C)cc1)C(=O)OC	-3.3%	-7.2%	17.3%	-6.4%	1.8%	i
COc1ccc(S(=O)(=O)N2CCC(C(=O)N[C@@H](C)C(=O)N3CCCCCC3)CC2)cc1	1.4%	-4.1%	4.6%	17.3%	0.7%	i
